In PubChem BioAssay one finds cell count and inhibition data, which are given here for 40 compounds.

Each structure is given as a SMILES string. The source made the active and inactive calls.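 How the source made its calls: active means inhibition above 20% together with a positive visual image hit; inconclusive means visual image hit but inhibition not above 20%; inactive means no visual image hit.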

A short description of this assay: inhibitors of TNFa-induced NFkB p65 translocation, primary screen, imaging, HUVEC, MLSMR starter and 10KST1 sets (AID 438).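 Further: compound added about 3h40 before a 20 min TNFalpha stimulation.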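 On inhibition: signal is the nuclear over cytoplasmic p65 intensity ratio per well.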 The conditions noted are these: HUVEC TNFa-induced p65 nuclear translocation; cell count: measured here: nuclei count (cytotoxicity indicator), at 2.08 µM; inhibition: at 2 µM, stronger effect = higher value, 0% TNFa-plus-vehicle, 100% no-TNFa wells.
For the compound `CC(C)(Oc1ccc(Cl)cc1)C(=O)NCc1ccncc1`, the cell count turned out to be 419 and the inhibition (usually the relative decrease from the control value, in per cent) was 5.2% (inactive).
`Cc1ccc(C)c(S(=O)(=O)NCc2cccnc2)c1`: the cell count came out at 597 and the inhibition is -0.6% (inactive).
On the same counts, the results for `Cc1cc(-c2ccccc2)c(C#N)c(N)n1` are 331 and -6.4% (inactive).
On to `CCCCCc1c(C)nc(SCC(=O)O)[nH]c1=O`, for which the cell count was 611 and the inhibition is -5.4% (inactive).
On the same counts, the results for `COC(=O)c1ccc(NC(=O)C(C)N2C(=O)c3ccccc3C2=O)cc1` (stereo not given) are 593 and -1.8% (inactive).
On the same counts, the results for `O=C(Nc1cccnc1)c1cccc(NC(=O)c2ccco2)c1` are 350 and 1.5% (inactive).
Turning to `Cc1ccnc(NC(=O)CCC(=O)N(CC(=O)NC(C)(C)C)C2CCCC2)c1`, the inhibition is 1.7% (inactive) and the cell count was determined as 603.
On the same counts, the results for `COCCNC(=O)CN(C)S(=O)(=O)c1ccc(Br)cc1` are 2.1% (inactive) and 465.
In the same order, the values of `CC(=O)NC(C)c1nc2ccccc2n1C(C)C` (stereo not given) are 11.5% (inactive) and 588.
In the same order, the values of `COC(=O)C1CCN(C(=O)c2sc3nc(-c4ccc(F)cc4)cn3c2C)CC1` are -6.1% (inactive) and 654.
As for `CC(Sc1nnnn1C)C(=O)Nc1ccc(Oc2ccccc2)cc1` (stereo not given), the inhibition was 0.5% (inactive) and the cell count came out at 354.
In the same order, the values of `c1ccc(Cn2nnnc2C(c2cccs2)N2CCSCC2)cc1` (stereo not given) are -10.4% (inactive) and 482.
In the same order, the values of `Cn1c(=O)[nH]c(=O)c2c1nc(NCCCn1ccnc1)n2Cc1cccc(Br)c1` are -12.9% (inactive) and 663.
On to `CCOC(=O)N1CCN(C(=O)c2c(-c3ccccc3)noc2C)CC1`, for which the cell count amounted to 816 and the inhibition is 0% (inactive).
Turning to `COc1ccc2c(c1OC)C(=O)N(c1ccc3c(c1)CCC3)C2=O`, the inhibition is -13.1% (inactive) and the cell count was found to be 683.
On the same counts, the results for `Cc1ccc(NC(=O)C2CCCN(S(=O)(=O)c3cnc[nH]3)C2)cc1C` (stereo not given) are 1.6% (inactive) and 626.
In the same order, the values of `O=C(Cn1ncc2c1-c1ccccc1OC2)N1CCN(c2ccccn2)CC1` are -1.1% (inactive) and 631.
On the same counts, the results for `C/C=C/c1ccc(OCCn2cncn2)c(OC)c1` are -6.6% (inactive) and 746.
For `Cc1c(C(=O)OC2CCCCC2)[nH]c2c1C(=O)CC(C)(C)C2`, the inhibition is -8.9% (inactive) and the cell count amounted to 342.
For `COc1ccccc1N1C(=O)CC(Sc2nc(C)cc(C)n2)C1=O` (stereo not given), the inhibition was -8.2% (inactive) and the cell count is 613.
As for `Cc1nc(SCCC(=O)O)c2ccccc2n1`, the inhibition was -2.5% (inactive) and the cell count came out at 310.
On the same counts, the results for `Nc1sccc1C(=O)c1ccc(Cl)cc1` are 0% (inactive) and 403.
On the same counts, the results for `Cc1ccccc1Cn1ccc(NC(=O)c2onc(C)c2Cl)n1` are -1.6% (inactive) and 654.
Consider `Nc1c(C(=O)NCCN2CCOCC2)c2nc3ccccc3nc2n1-c1ccc2c(c1)OCO2`, for which the inhibition is -8.4% (inactive) and the cell count came to 337.
For the compound `Cc1cc(C(=O)Nc2nc3c(s2)CCCC3)cs1`, the inhibition was 7.6% (inactive) and the cell count turned out to be 347.
In the same order, the values of `COC(=O)CNc1nc(C2CC2)nc2c1nnn2Cc1ccccc1Cl` are 8.3% (inactive) and 459.
In the same order, the values of `CCN1CCN(C(c2ccc(F)cc2)c2nnnn2Cc2cccs2)CC1` (stereo not given) are -8.6% (inactive) and 605.
On the same counts, the results for `O=C1CN(c2nc3ccccc3n3cnnc23)CC(=O)N1CCc1ccccc1` are 10% (inactive) and 662.
As to `O=S(=O)(c1ccc(S(=O)(=O)N2CCN3CCCC3C2)cc1)N1CCCC1` (stereo not given), the inhibition was -5.3% (inactive) and the cell count was 575.
Take `O=C1CC(c2cccc(Cl)c2)Cc2nc(N3CCN(c4ccccc4)CC3)ncc21` (stereo not given): the cell count turned out to be 715 and the inhibition was -1.6% (inactive).
For `CCC1SC2=NC(C)=C(C(=O)OC)C(c3ccc(C)cc3)N2C1=O` (stereo not given), the inhibition was -11.1% (inactive) and the cell count worked out at 562.
In the same order, the values of `O=C(CN1CCC(NC(=O)c2ccc(F)cc2)CC1)NCc1ccccc1F` are 4.6% (inactive) and 435.
In the same order, the values of `COC(=O)C(C)NC(=O)C12CC3CC(CC(C3)C1)C2` (stereo not given) are -5.8% (inactive) and 512.
On the same counts, the results for `Cc1ccc(S(=O)(=O)NC(=O)c2cc(C)n(CCCn3ccnc3)c2C)cc1` are -2.9% (inactive) and 218.
Turning to `O=S(=O)(NCC(c1cccnc1)N1CCN(c2ccccc2)CC1)c1cc(F)ccc1F` (stereo not given), the inhibition was -6.2% (inactive) and the cell count was found to be 524.
Consider `COc1ccc2ccccc2c1CN1CCN(C)CC1`, for which the inhibition is -7.1% (inactive) and the cell count is 441.
In the same order, the values of `CCOC(=O)/C=C1\CC(=O)Nc2nonc2N1` are -3.4% (inactive) and 330.
Take `CCn1ncc(Cl)c1C(=O)Nc1ccncc1`: the cell count came to 587 and the inhibition is -6.1% (inactive).
In the case of `Cn1c(=O)cc(OCC(=O)NCCCN2CCN(c3cccc(Cl)c3)CC2)c2ccccc21`, the cell count came out at 583 and the inhibition is 8% (inactive).
On the same counts, the results for `CCOc1cc(C(=O)N(C)Cc2cc3cc(OC)ccc3[nH]c2=O)cc(OCC)c1OCC` are 394 and 4% (inactive).
